In all, about 16,000 compounds went through this assay and about 5,700 (36%) were called active. Another 24% or so got no clear call; they are omitted. This is one part of the list. Values without a mark were called inactive. Calls come from the whole dose curve; as a rule, active = well fitted curve in the direction sought with a large enough effect; inconclusive = small, poorly fitted or top-dose-only effect, or effect the other way; inactive = no such curve, though single readings can be large or run the other way.
% is set by controls: 0 for no effect and ±100 for the full control effect.

In this test the target is Cytochrome P450 1A2 (Homo sapiens) (UniProt P05177). As to the kind of experiment: Cytochrome panel assay with activity outcomes. The following applies: recombinant CYP, pro-luciferin dealkylation, luminescence, p450-cyp1a2; series mostly up to 57.1 µM; activity, negative = inhibition: at the top concentration. The method, then: The P450 gene superfamily is involved in the metabolism and clearance of xenobiotics. This assay used various human CYP P450 isozymes to measure the dealkylation of various pro-luciferin substrates to luciferin. The luciferin is then measured by luminescence after the addition of a luciferase detection reagent. Pro-luciferin substrate concentration in the assay was equal to its KM for its CYP P450 isozyme. Inhibitors and some substrates limit the production of luciferin, and decrease measured luminescence.
Chain of Cytochrome P450 1A2 (Homo sapiens) (P05177 whole entry, looked up): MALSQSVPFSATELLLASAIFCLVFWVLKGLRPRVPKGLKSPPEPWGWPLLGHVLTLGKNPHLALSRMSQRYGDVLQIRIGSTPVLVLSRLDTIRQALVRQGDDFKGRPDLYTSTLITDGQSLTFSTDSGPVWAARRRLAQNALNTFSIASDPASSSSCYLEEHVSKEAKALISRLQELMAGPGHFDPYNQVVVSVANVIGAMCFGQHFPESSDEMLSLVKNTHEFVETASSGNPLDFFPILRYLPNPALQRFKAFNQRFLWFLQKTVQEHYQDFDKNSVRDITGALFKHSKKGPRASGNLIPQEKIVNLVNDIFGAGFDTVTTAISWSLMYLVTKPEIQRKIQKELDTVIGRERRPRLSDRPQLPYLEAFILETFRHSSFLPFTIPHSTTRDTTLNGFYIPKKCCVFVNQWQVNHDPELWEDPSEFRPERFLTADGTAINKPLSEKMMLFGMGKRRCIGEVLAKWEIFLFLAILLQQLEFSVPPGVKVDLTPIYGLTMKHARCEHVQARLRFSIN
NCGC Assay Protocol Summary:
1, Reagent, 2 uL, Isozyme and Pro-Luciferin
2, Library compounds, 23 nl, 40 uM to 0.24 nM dilution series
3, Controls, 23 nl, Isozyme specific inhibitor
4, Reagent, 2 uL, NADPH regeneration solution
5, Incubation time, 60 min, Isozyme specific temperature
6, Reagent, 4ul, Detection reagent
7, Incubation time, 20 min, Isozyme specific temperature
8, Detection, 1 sec, ViewLux luminescent read
The luciferase-based P450-GloTM Screening Systems were obtained from Promega (Madison, WI) for CYP 1A2 (V9770), CYP 2C9 (V9790), CYP2 C19 (V9880), CYP 2D6 (V9890), and CYP 3A4 Luciferin-PPXE (V9910) and were adapted for 1,536-well microplates and an automated protocol. The control compounds furafylline for 1A2 (F124), sulfaphenazole for CYP 2C9 (S0758), ketoconazole for CYP 2C19 (K1003), quinidine for 2D6 (Q3625), and ketoconazole for 3A4 (K1003) were purchased from Sigma Aldrich (St. Louis, MO). Recombinant P450 enzymes were obtained from baculovirus constructs expressed in insect cells (BD/Gentest).
Medium-binding white solid Kalypsys plates used. Mixtures kept on ice. 1A2: 10 nM 1A2, 100 uM Luc-ME, 100 mM KPO4; 2C9: 10 nM 2C9, 100 uM Luc-H, 25 mM KPO4; 2C19: 5 nM 2C19, 10 uM Luc-H EGE, 50 mM KPO4; 2D6: 5 nM 2D6, 30 uM Luc-ME EGE, 100 mM KPO4; 3A4: 10 nM, 25 uM Luc-PPXE. All amounts are reflected in their final concentration, working concentration is 2x.
NADPH regeneration solution: 1.3 mM NADP+, 3.3 mM glucose-6-phosphate, 3.3 mM MgCl2, 0.4 U/mL glucose-6-phosphate dehydrogenase for all isozymes, 200 mM KPO4 for 3A4. Mixture prepared at RT but kept on ice during automated run.
RT incubation in auxilliary plate hotel for 1A2, 2D6, and 3A4; 37C for 2C9 and 2C19.
Keywords: P450, CYP1A2, CYP2C19, CYP2C9, CYP2D6, CYP3A4, Luciferase, MLSMR, MLSCN, NIH Roadmap, qHTS, NCGC
On to `C[n+]1ccc(/C=C/c2ccc(Br)cc2)cc1`, for which the “activity, negative = inhibition” value is -10.8%.

Usually AC50 stands for the midpoint of the concentration-response curve, whichever way the signal moves. For `O=C(c1coc2ccccc2c1=O)N1CCN(c2cccc(C(F)(F)F)c2)CC1`, the concentration at half-maximal activity (AC50) is 31.6 µM (active).

As to `CC(C)(C)OC(=O)COc1cc(OCC(=O)OC(C)(C)C)c2c(=O)cc(-c3ccccc3)oc2c1`, the “activity, negative = inhibition” value was -27.5%.

As for `C/C(CCN1CCCc2nc(C)c(C)cc21)=N\O[C@@H](C)CN1CCCCc2nc(C)c(C)cc21`, the activity, negative = inhibition was 2.64% [at 11.4 µM].

Consider `CN(C)C(=O)c1ccc(-c2nccc(N(C)Cc3ccco3)n2)cc1`, for which the AC50 is 12.6 µM (active).

In the case of `O=C1c2ccccc2C(=O)N1CCCCN(C(=O)c1cccc([N+](=O)[O-])c1)c1ccc(Cl)cc1`, the “activity, negative = inhibition” value is -14.2%.

As for `CCCc1cc(=O)oc2cc(OCc3nn[nH]n3)ccc12`, the AC50 was 12.6 µM (active).

For the compound `Oc1ccccc1C1Nc2cccc3cccc(c23)N1`, the AC50 was 1 µM (active).

Consider `c1ccc(-c2nc(NCCCn3ccnc3)c3oc4ccccc4c3n2)cc1`, for which the AC50 was 0.0398 µM (active).

On to `Cc1sc(N/N=C/c2cccnc2)nc1-c1ccccc1`, for which the AC50 was 0.0631 µM (active).

On to `CC(=O)OCc1nc2ccccc2s1`, for which the AC50 is 2.82 µM (active).

`CCOC(=O)COc1c(OC)cc(Cl)cc1C1Nc2ccccc2C(=O)N1c1ccc(F)cc1` (centres undefined): the “activity, negative = inhibition” value was -13.9%.

On to `COc1ccc2c(=O)c(-c3ccccc3)c(C)oc2c1`, for which the AC50 was 2.51 µM (active).

For `CCCC(=O)NNC(=O)CCC(=O)NCc1ccccc1`, the “activity, negative = inhibition” value was 4.31%.

Regarding `O=[N+]([O-])c1cccc2cn[nH]c12`, the AC50 is 2.51 µM (active).

For `O=[N+]([O-])c1cccc2c[nH]nc12`, the AC50 was 2.51 µM (active).

Turning to `CC1(C)SC(=S)N(Cc2ccc3c(c2)OCO3)C1N(O)C(=O)NC1CCCCC1` (centres undefined), the “activity, negative = inhibition” value is -27.1%.

Take `CCC1CC(CSc2ncn[nH]2)OC1=O` (centres undefined): the “activity, negative = inhibition” value is 0.612%.

For `CC1CC(OCC(O)CN2CCN(Cc3ccccc3)CC2)CC(C)(C)C1` (centres undefined), the “activity, negative = inhibition” value is 3.43%.

`COc1cccc(Cn2c(=O)c(-c3cccs3)nc3cnc(OC)nc32)c1`: the AC50 is 3.16 µM (active).

Regarding `COc1cnc(-c2ccccn2)nc1Oc1ccc(Cl)c2ccccc12`, the AC50 is 5.62 µM (active).

Take `CNc1ccnc(-c2ccccc2CN(C)C)n1`: the AC50 was 12.6 µM (active).

`Cc1cc2ncn(/N=C/c3ccc([N+](=O)[O-])o3)c2cc1C`: the AC50 is 10 µM (active).

Take `CC(C)(C)NC(=S)Nc1ccc(Nc2ccccc2)cc1`: the AC50 is 14.1 µM (active).

Turning to `Cn1cnc([N+](=O)[O-])c1SCC(=O)O`, the activity, negative = inhibition is -9.68% [at 11.4 µM].

For the compound `Nc1nc(Br)c2c(F)cccc2c1-c1ccc(Cl)cc1`, the AC50 is 3.55 µM (active).

On to `CCCCC/C=C\C[C@H](O)/C=C\c1cccc(C[C@H](O)CCCCO)n1`, for which the “activity, negative = inhibition” value was -3.33%.

Turning to `CCN(c1ccc(NC(=O)COC(=O)c2ccc3ccccc3n2)cc1)C(C)C`, the AC50 is 2.51 µM (active).

Regarding `Cn1sc(NC(=O)c2ccccc2Cl)nc1=O`, the “activity, negative = inhibition” value was -20.9%.

Take `Cc1cc(C)c(S(C)(=O)=O)c(Oc2ccc(C(C)(C)C)cc2)n1`: the AC50 is 4.47 µM (active).

With `FC(F)(F)c1cc(-c2ccco2)nc(NCCc2ccccc2)n1`, the AC50 was 2.82 µM (active).

On to `CCCNC(=O)OC[C@H]1O[C@@H](CCO/N=C\[C@@H](NS(=O)(=O)c2ccc(C)cc2)[C@H](C)/C=C\CC(=O)OC)C=C[C@@H]1Oc1ccc(OC)cc1`, for which the activity, negative = inhibition was 2.17% [at 11.4 µM].

As to `Cc1ccc(C(=O)NNC(=O)CSc2nnc(-c3ccncc3)n2-c2ccc(C)cc2)cc1`, the “activity, negative = inhibition” value was -28.8%.

On to `COC(=O)c1cnn(C(=O)c2cc(OC)ccc2Br)c1N`, for which the AC50 was 28.2 µM (active).

Consider `O=C1NC(O)=NC1(c1ccccc1)c1ccccc1`, for which the “activity, negative = inhibition” value is -12.9%.

Consider `COc1ccc(C(=O)c2c[nH]c(C(=O)NCc3cccs3)c2)cc1`, for which the “activity, negative = inhibition” value is -8.62%.

With `Cc1ccc(NC(=O)c2cc(NC(=O)CCC(=O)O)ccc2N2CCCCC2)cc1`, the “activity, negative = inhibition” value is -14.5%.

In the case of `O=C(c1cnc(-c2ccccc2)s1)c1ccc(Cl)cc1Cl`, the AC50 is 1.12 µM (active).

For the compound `Clc1ccc(Cl)c(SCCCN2CCNCC2)c1`, the AC50 is 0.501 µM (active).

Take `Cc1ccc(N[C@H](c2ccccc2)c2ccc3cccnc3c2O)cc1`: the activity, negative = inhibition is -24.5% [at 2.29 µM].

As for `C=CCSc1nnc(-c2cc3c(C(F)(F)F)nn(C)c3s2)n1C`, the AC50 was 1.12 µM (active).

For `CC(Sc1nnc(Cc2cccs2)n1C1CCCCC1)C(N)=O` (centres undefined), the “activity, negative = inhibition” value was -8.88%.

As for `Nc1nc(-c2cc(-c3cccc4ccccc34)nc(N)n2)cc(-c2cccc3ccccc23)n1`, the “activity, negative = inhibition” value was -4.4% [at 2.29 µM].

For `O=C(O)CCC(=O)c1ccc(Cl)cc1`, the activity, negative = inhibition is -17.8% [at 11.4 µM].

Take `Cn1c(/C(C#N)=C(\O)c2ccc(S(=O)(=O)N3CCCCC3)cc2)nc2ccccc21`: the “activity, negative = inhibition” value is -8.63%.

As for `Cc1ccc(/C=C/C(=O)N2CC(C)CC(C)C2)o1` (centres undefined), the AC50 is 8.91 µM (active).

For the compound `CC(=O)NC(CCS(C)(=O)=O)C(=O)Nc1c(F)cccc1F` (centres undefined), the “activity, negative = inhibition” value is -0.273%.

In the case of `COCCN(C(=O)c1ccco1)c1nnc(-c2ccc(OC)cc2)s1`, the AC50 is 15.8 µM (active).

On to `CN1CCN(CC(=O)N2c3ccccc3Sc3cc4ccccc4cc32)CC1`, for which the activity, negative = inhibition is -21.6% [at 2.29 µM].
